Measurements published in PubChem BioAssay (EPA / NIEHS).
Activity calls are given as the source filed them. The calls were made as follows: active = hit-call score of the fitted dose curve at least 0.9, where 1 is the maximum; inactive = score below 0.9.

How the values were obtained:
Details in all cases: mRNA level, 48 h; actives raise or lower the signal
[1] = read-out: ATP-citrate lyase (ACLY), ACLY (gene 47); assay: LTEA_HepaRG_ACLY: Life Technologies and Expression Analysis (LTEA) Assay for ATP-citrate lyase (ACLY) using HepaRG (AID 2283466)
How it was run: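 Differentiated HepaRG cells exposed 48 h in serum-free induction medium to eight half-log concentrations up to 100 uM in 0.5% DMSO, duplicates. Transcript measured by Fluidigm TaqMan qRT-PCR, normalized to ACTB, GAPDH, POLR2A; bidirectional fit versus DMSO.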

[2] = read-out: Peroxisomal acyl-coenzyme A oxidase 1 (ACOX1) gene, ACOX1 (gene 51); assay: LTEA_HepaRG_ACOX1: Life Technologies and Expression Analysis (LTEA) Assay for Peroxisomal acyl-coenzyme A oxidase 1 (ACOX1) gene using HepaRG (AID 2283467)
How it was run: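 HepaRG cells, plated 48 h then switched to serum-free induction medium, were exposed in duplicate for 48 h to 8-point half-log concentrations up to 100 uM in 0.5% DMSO. ACOX1 mRNA was measured by qRT-PCR, normalized to ACTB/GAPDH/POLR2A, and fitted bidirectionally versus DMSO.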

[3] = read-out: Alkaline Phosphatase, Placental (ALPP) gene, ALPP (gene 250); assay: LTEA_HepaRG_ALPP: Life Technologies and Expression Analysis (LTEA) Assay for Alkaline Phosphatase, Placental (ALPP) gene using HepaRG (AID 2283468)
How it was run: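 Differentiated human HepaRG cells were plated and cultured 48 h, then exposed in duplicate for 48 h in serum-free induction medium to eight half-log concentrations from 100 uM in 0.5% DMSO. ALPP mRNA was measured by TaqMan qRT-PCR, normalized to ACTB, GAPDH, POLR2A.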

[4] = read-out: Bcl-2 (BAD) gene, BAD (gene 572); assay: LTEA_HepaRG_BAD: Life Technologies and Expression Analysis (LTEA) Assay for Bcl-2 (BAD) gene using HepaRG (AID 2283469)
How it was run: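 Differentiated HepaRG cells were exposed in duplicate in 0.5% DMSO for 48 h to eight-point half-log concentrations up to 100 uM. BAD mRNA was measured by Fluidigm TaqMan qRT-PCR, normalized to ACTB, GAPDH and POLR2A, and fitted bidirectionally against DMSO.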

[5] = read-out: Bcl-2 (BAX) gene, BAX (gene 581); assay: LTEA_HepaRG_BAX: Life Technologies and Expression Analysis (LTEA) Assay for Bcl-2 (BAX) gene using HepaRG (AID 2283470)
How it was run: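 HepaRG (human liver), 48 h exposure, duplicate wells. 8-pt curve, half-log from 100 uM, 0.5% DMSO. BAX transcript by TaqMan qRT-PCR; ACTB/GAPDH/POLR2A normalization; gain or loss vs DMSO baseline.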

[6] = read-out: adenosine kinase (ADK) gene, ADK (gene 132); assay: LTEA_HepaRG_ADK: Life Technologies and Expression Analysis (LTEA) Assay for adenosine kinase (ADK) gene using HepaRG (AID 2283471)
How it was run: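 ADK expression quantified by qRT-PCR, normalised to three housekeeping genes, after 48 h exposure of HepaRG cells to eight concentrations (top 100 uM, half-log steps, duplicate, 0.5% DMSO). Up- or down-regulation fitted relative to vehicle.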

[7] = read-out: Alpha-fetoprotein (AFP) gene, AFP (gene 174); assay: LTEA_HepaRG_AFP: Life Technologies and Expression Analysis (LTEA) Assay for Alpha-fetoprotein (AFP) gene using HepaRG (AID 2283472)
How it was run: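 HepaRG, single lot; 48 h post-plating -> serum-free induction medium; cpd 8-pt, 100 uM top, half-log, 0.5% DMSO, duplicate, 48 h. RNA -> qRT-PCR AFP, norm ACTB/GAPDH/POLR2A. Bidirectional fit vs DMSO.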

[8] = read-out: Apolipoprotein A-V (APOA5) gene, APOA5 (gene 116519); assay: LTEA_HepaRG_APOA5: Life Technologies and Expression Analysis (LTEA) Assay for Apolipoprotein A-V (APOA5) gene using HepaRG (AID 2283474)
How it was run: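 Differentiated human HepaRG cells were exposed in duplicate for 48 h to eight half-log concentrations from 100 uM in 0.5% DMSO. APOA5 mRNA was quantified by TaqMan qRT-PCR, normalized to ACTB, GAPDH and POLR2A, and fitted bidirectionally against DMSO.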

[9] = read-out: Apoptosis regulator Bcl-2 (Homo sapiens) (UniProt P10415); assay: LTEA_HepaRG_BCL2: Life Technologies and Expression Analysis (LTEA) Assay for Bcl-2 gene using HepaRG (AID 2283475)
How it was run: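 HepaRG, plated 48 h then switched to serum-free induction medium; dosed 48 h, 8 conc. (max 100 uM, half-log steps), duplicate, 0.5% DMSO. Lysis in RLT, RNA isolated, TaqMan qRT-PCR for BCL2; ACTB/GAPDH/POLR2A normalisation; bidirectional fit vs DMSO.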

[10] = read-out: Bcl-2 (BID) gene, BID (gene 637); assay: LTEA_HepaRG_BID: Life Technologies and Expression Analysis (LTEA) Assay for Bcl-2 (BID) gene using HepaRG (AID 2283476)
How it was run: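 Transcript levels of BID, measured by qRT-PCR and normalized to three housekeeping genes, were fitted bidirectionally against DMSO controls. Cells were HepaRG, dosed 48 h at up to 100 uM.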

[11] = read-out: Caspase-3 (Homo sapiens) (UniProt P42574); assay: LTEA_HepaRG_CASP3: Life Technologies and Expression Analysis (LTEA) Assay for cysteine-aspartic acid protease (CASP3) using HepaRG (AID 2283477)
How it was run: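 Differentiated human HepaRG cells in serum-free induction medium were exposed 48 h to 8-point half-log concentrations from 100 uM (0.5% DMSO vehicle). CASP3 mRNA was measured by qRT-PCR, normalised to ACTB, GAPDH and POLR2A, with bidirectional fitting against DMSO.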

[12] = read-out: Cytochrome P450 (CYP24A1), CYP24A1 (gene 1591); assay: LTEA_HepaRG_CYP24A1: Life Technologies and Expression Analysis (LTEA) Assay for Cytochrome P450 (CYP24A1) using HepaRG (AID 2283478)
How it was run: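 Differentiated HepaRG cells, pre-cultured 48 h, were exposed in duplicate for 48 h in serum-free induction medium to 8 half-log concentrations (top 100 uM, 0.5% DMSO). CYP24A1 mRNA was quantified by TaqMan qRT-PCR, normalized to ACTB/GAPDH/POLR2A, fitted bidirectionally versus DMSO.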

[13] = read-out: cysteine-aspartic acid protease (CASP8), CASP8 (gene 841); assay: LTEA_HepaRG_CASP8: Life Technologies and Expression Analysis (LTEA) Assay for cysteine-aspartic acid protease (CASP8) using HepaRG (AID 2283480)
How it was run: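 Differentiated HepaRG cells in serum-free induction medium, 48 h exposure, eight-point half-log series from 100 uM in 0.5% DMSO, duplicates. CASP8 mRNA by qRT-PCR, normalized to ACTB, GAPDH, POLR2A; bidirectional fit versus DMSO.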

[14] = read-out: Cytochrome P450 2C19 (Homo sapiens) (UniProt P33261); assay: LTEA_HepaRG_CYP2C19: Life Technologies and Expression Analysis (LTEA) Assay for CYP2C19 using HepaRG (AID 2283482)
How it was run: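 Differentiated human HepaRG cells were exposed for 48 h in serum-free induction medium to 8 concentrations (top 100 uM, half-log steps, 0.5% DMSO). CYP2C19 mRNA was measured by qRT-PCR, normalized to ACTB/GAPDH/POLR2A, and fitted bidirectionally against DMSO.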

[15] = read-out: CYP2C8 (gene 1558); assay: LTEA_HepaRG_CYP2C8: Life Technologies and Expression Analysis (LTEA) Assay for CYP2C8 using HepaRG (AID 2283483)
How it was run: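 Differentiated HepaRG cells in serum-free induction medium exposed 48 h in duplicate to 8 half-log concentrations from 100 uM in 0.5% DMSO. CYP2C8 mRNA by qRT-PCR normalized to ACTB, GAPDH, POLR2A; bidirectional fit versus DMSO.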

[16] = read-out: CYP2C9 (gene 1559); assay: LTEA_HepaRG_CYP2C9: Life Technologies and Expression Analysis (LTEA) Assay for CYP2C9 using HepaRG (AID 2283484)
How it was run: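 Differentiated human HepaRG cells in serum-free induction medium were exposed 48 h to chemicals in 8-point half-log series from 100 uM (0.5% DMSO), in duplicate. CYP2C9 mRNA was measured by qRT-PCR, normalized to ACTB/GAPDH/POLR2A, with bidirectional fitting versus DMSO.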

[17] = read-out: BCL2L11 (gene 10018); assay: LTEA_HepaRG_BCL2L11: Life Technologies and Expression Analysis (LTEA) Assay for Bcl-2 (BCL2L11) gene using HepaRG (AID 2283473)
How it was run: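 Differentiated human HepaRG cells in serum-free induction medium were exposed in duplicate for 48 h to eight concentrations (top 100 uM, half-log steps, 0.5% DMSO). BCL2L11 mRNA was quantified by TaqMan qRT-PCR, normalized to ACTB/GAPDH/POLR2A, bidirectional fit versus DMSO.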

[18] = read-out: CYP2E1 (gene 1571); assay: LTEA_HepaRG_CYP2E1: Life Technologies and Expression Analysis (LTEA) Assay for CYP2E1 using HepaRG (AID 2283485)
How it was run: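 Human liver line HepaRG, plated 48 h, then serum-free induction medium + chemical x 48 h; 8-pt CRC from 100 uM, half-log, 0.5% DMSO, n=2. Readout: CYP2E1 mRNA qRT-PCR vs ACTB/GAPDH/POLR2A; bidirectional fit vs DMSO.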

[19] = read-out: Cytochrome P450 (CYP2B6), CYP2B6 (gene 1555); assay: LTEA_HepaRG_CYP2B6: Life Technologies and Expression Analysis (LTEA) Assay for Cytochrome P450 (CYP2B6) using HepaRG (AID 2283481)
How it was run: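 Differentiated HepaRG cells, serum-free induction medium, exposed 48 h in duplicate to 8-point half-log concentrations from 100 uM in 0.5% DMSO. CYP2B6 mRNA by qRT-PCR, normalized to ACTB, GAPDH, POLR2A; bidirectional fit versus DMSO.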

[20] = read-out: Cytochrome P450 (CYP1A2), CYP1A2 (gene 1544); assay: LTEA_HepaRG_CYP1A2: Life Technologies and Expression Analysis (LTEA) Assay for Cytochrome P450 (CYP1A2) using HepaRG (AID 2283479)
How it was run: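 Differentiated human HepaRG cells in serum-free induction medium were exposed in duplicate for 48 h to 8-point half-log concentrations up to 100 uM in 0.5% DMSO. CYP1A2 mRNA measured by qRT-PCR, normalized to ACTB, GAPDH, POLR2A; bidirectional fit vs DMSO.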

Measured: AC50

Cytochrome P450 2C19 (Homo sapiens), sequence (P33261 whole entry, looked up): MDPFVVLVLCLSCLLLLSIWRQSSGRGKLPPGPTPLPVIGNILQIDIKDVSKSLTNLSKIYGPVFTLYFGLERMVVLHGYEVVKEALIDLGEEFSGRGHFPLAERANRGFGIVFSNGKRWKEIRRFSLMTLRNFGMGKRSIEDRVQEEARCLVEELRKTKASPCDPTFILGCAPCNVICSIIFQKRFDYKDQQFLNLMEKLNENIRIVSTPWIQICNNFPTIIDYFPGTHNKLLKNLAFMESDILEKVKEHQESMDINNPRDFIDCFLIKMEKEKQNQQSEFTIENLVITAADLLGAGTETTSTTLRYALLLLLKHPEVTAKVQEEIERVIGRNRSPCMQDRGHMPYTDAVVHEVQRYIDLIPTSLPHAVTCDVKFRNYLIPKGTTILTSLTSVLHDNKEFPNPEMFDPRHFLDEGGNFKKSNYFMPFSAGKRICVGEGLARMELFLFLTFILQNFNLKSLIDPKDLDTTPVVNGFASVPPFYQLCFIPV
Apoptosis regulator Bcl-2 (Homo sapiens), sequence (P10415 whole entry, looked up): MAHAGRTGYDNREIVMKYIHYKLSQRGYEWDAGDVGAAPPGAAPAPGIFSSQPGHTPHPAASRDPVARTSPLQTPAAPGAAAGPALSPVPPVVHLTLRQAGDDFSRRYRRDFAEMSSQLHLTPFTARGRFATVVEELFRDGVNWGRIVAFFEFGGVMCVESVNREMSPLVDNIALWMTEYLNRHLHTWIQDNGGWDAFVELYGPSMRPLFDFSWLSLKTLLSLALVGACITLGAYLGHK
Caspase-3 (Homo sapiens), sequence (P42574 whole entry, looked up): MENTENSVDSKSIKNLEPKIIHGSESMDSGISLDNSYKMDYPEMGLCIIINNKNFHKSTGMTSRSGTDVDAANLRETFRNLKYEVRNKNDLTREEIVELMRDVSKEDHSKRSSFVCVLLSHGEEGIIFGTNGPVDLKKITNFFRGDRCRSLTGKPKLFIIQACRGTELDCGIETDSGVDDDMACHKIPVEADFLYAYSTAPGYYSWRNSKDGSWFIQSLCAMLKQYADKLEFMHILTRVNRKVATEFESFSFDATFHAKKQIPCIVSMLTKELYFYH

CNC(=O)N(C)c1nnc(C(C)(C)C)s1
not listed: [17] | [18] | [19] | [20]
inactive: all other assays above

Cc1c(COC(=O)[C@@H]2[C@H](/C=C(\Cl)C(F)(F)F)C2(C)C)cccc1-c1ccccc1
active: [7] 50 µM | [14] 17.9 µM | [18] 48.2 µM
not listed: [10] | [19] | [20]
inactive: all other assays above

N#Cc1c(Cl)cccc1Cl
active: [19] 12.1 µM
not listed: [17] | [20]
inactive: all other assays above

O=C1C2CC=CCC2C(=O)N1SC(Cl)(Cl)Cl (stereo not given)
active: [3] 10.8 µM
not listed: [10] | [12] | [17] | [20]
inactive: all other assays above

CN/C(=N\[N+](=O)[O-])NCc1cnc(Cl)s1
active: [7] 50 µM | [18] 50 µM
not listed: [12] | [19] | [20]
inactive: all other assays above

CS(=O)(=O)c1cc(C(F)(F)F)ccc1C(=O)c1cnoc1C1CC1
active: [18] 9.92 µM
not listed: [17] | [20]
inactive: all other assays above

Clc1cccc(C(Cl)(Cl)Cl)n1
active: [19] 2.9 µM
not listed: [12] | [20]
inactive: all other assays above

COC(=O)NC(=S)Nc1ccccc1NC(=S)NC(=O)OC
active: [20] 39 µM | [19] 9.55 µM | [14] 13.7 µM | [18] 26.8 µM
not listed: [5] | [12]
inactive: all other assays above

Cc1cnc(C2=NC(C)(C(C)C)C(=O)N2)c(C(=O)O)c1 (stereo not given)
not listed: [19]
inactive: all other assays above

CC1(C)CON(Cc2ccccc2Cl)C1=O
active: [14] 6.15 µM | [15] 12.8 µM | [18] 31.4 µM
not listed: [12] | [19] | [20]
inactive: all other assays above

OC(c1ccc(Cl)cc1)(c1ccc(Cl)cc1)C(Cl)(Cl)Cl
inactive: [1] | [3] | [7] | [12]
active: [2] 50 µM | [4] 70.1 µM | [5] 78.2 µM | [6] 74 µM | [8] 4.05 µM | [9] 86.4 µM | [10] 85 µM | [11] 50 µM | [13] 50 µM | [14] 85.2 µM | [15] 80.6 µM | [16] 81.6 µM | [18] 50 µM

COc1cc(OC)nc(NC(=O)NS(=O)(=O)c2ncccc2OCC(F)(F)F)n1
active: [19] 23.8 µM | [14] 16.3 µM | [16] 6.59 µM
not listed: [5]
inactive: all other assays above
